Assay [1] can be described thus: Quantitative High-Throughput drug screen in 47 multiple myeloma cell lines against the NCATS MIPE library collection: XG6_PLB cell viability assay (AID 1919865). Further: nearly all actives have a fitted effect of over 40% in size. The procedure, abridged:
(§1)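 Plated at 500 cells per well, myeloma lines received MIPE 4.0 compounds by pin tool. Following 48 h culture at 37 °C, CellTiter-Glo luminescence gave viability relative to DMSO and media-only controls.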

Assay [2] can be described thus: Quantitative High-Throughput drug screen in 47 multiple myeloma cell lines against the NCATS MIPE library collection: XG1_PLB cell viability assay (AID 1919866). Further: nearly all actives have a fitted effect of over 35% in size. The procedure, abridged: as §1
A short description of assay [3]: Quantitative High-Throughput drug screen in 47 multiple myeloma cell lines against the NCATS MIPE library collection: UTMC2_PLB cell viability assay (AID 1919868). Further: nearly all actives have a fitted effect of over 55% in size. To be noted: CellTiter-Glo ATP luminescence, 48 h; viability (% of DMSO control): at 45.8 µM (top of the series) unless noted. The procedure, abridged: as §1
The nature of assay [4]: Quantitative High-Throughput drug screen in 47 multiple myeloma cell lines against the NCATS MIPE library collection: PE2_PLB cell viability assay (AID 1919869). Further: nearly all actives have a fitted effect of over 35% in size. The procedure, abridged:
as §1

Assay [5] in a line: Quantitative High-Throughput drug screen in 47 multiple myeloma cell lines against the NCATS MIPE library collection: PCM6_Riken cell viability assay (AID 1919870). Further: nearly all actives have a fitted effect of over 30% in size. The procedure, abridged:
as §1

A short description of assay [6]: Quantitative High-Throughput drug screen in 47 multiple myeloma cell lines against the NCATS MIPE library collection: RPMI8226_ATCC cell viability assay (AID 1919871). Further: nearly all actives have a fitted effect of over 30% in size. The procedure, abridged: as §1
The nature of assay [7]: Quantitative High-Throughput drug screen in 47 multiple myeloma cell lines against the NCATS MIPE library collection: OPM2_DSMZ cell viability assay (AID 1919872). Further: nearly all actives have a fitted effect of over 30% in size. An outline of the steps:
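We plated 500 myeloma cells per well, pinned in MIPE 4.0 compounds, and incubated for 48 hours at 37C. ATP was then quantified with CellTiter-Glo, with DMSO and media-only wells defining 100% and 0%.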

A short description of assay [8]: Quantitative High-Throughput drug screen in 47 multiple myeloma cell lines against the NCATS MIPE library collection: KMS11_JCRBsus cell viability assay (AID 1919873). Further: nearly all actives have a fitted effect of over 50% in size. The procedure, abridged: as §1
The nature of assay [9]: Quantitative High-Throughput drug screen in 47 multiple myeloma cell lines against the NCATS MIPE library collection: KMS28BM_JCRB cell viability assay (AID 1919874). Further: nearly all actives have a fitted effect of over 35% in size. An outline of the steps: as §1
The nature of assay [10]: Quantitative High-Throughput drug screen in 47 multiple myeloma cell lines against the NCATS MIPE library collection: VP6_DJ cell viability assay (AID 1919867). Further: nearly all actives have a fitted effect of over 40% in size. The procedure, abridged: as §1

Results filed as inconclusive are left out. Calls of active or inactive are those of the source. The call rests on the fitted dose curve; in most records, active means well fitted cell-killing curve with a large enough effect; inconclusive means small, poorly fitted or top-dose-only effect, or effect the other way; inactive means no such curve, though single readings can be large or run the other way.
Potency means the concentration at half of the fitted maximal effect.

As for `COCCn1c2c([n+](Cc3cnccn3)c1C)C(=O)c1ccccc1C2=O`, the Potency in assay [1] is 0.0209 µM (active); in assay [2], 0.0074 µM (active); in assay [3], 0.0418 µM (active); in assay [4], 0.0187 µM (active); in assay [5], 0.0235 µM (active); in assay [6], 0.0235 µM (active). For the same compound, the Potency in assay [7] is 0.059 µM (active); in assay [8], 0.0132 µM (active); in assay [9] it was 0.0148 µM (active).

Consider `O=C(CCCCCCNC(=O)c1cnc(N(c2ccccc2)c2ccccc2)nc1)NO`, for which the Potency is 14.8 µM (active) in assay [1]; 9.35 µM (active) in assay [2]; 7.43 µM (active) in [3]; 9.35 µM (active) in [4]; 9.35 µM (active) in [5]; 14.8 µM (active) in assay [6]. Also, the Potency was 10.5 µM (active) in [7], 7.43 µM (active) in [8] and 4.18 µM (active) in assay [9].

Take `CC[C@H](CO)Nc1nc(NCc2ccccc2)c2ncn(C(C)C)c2n1`: the Potency in assay [1] was 14.8 µM (active); in assay [2] it was 16.6 µM (active); in [10], 18.7 µM (active); in assay [4] it was 14.8 µM (active); in assay [5] it was 9.35 µM (active); in [8] it was 20.9 µM (active).

Turning to `COc1ccc2c(c1)CC[C@@H](CN(C)CC(=O)O)[C@H]2c1ccccc1`, the Potency in [1] is 0.833 µM (active); in assay [2], 0.833 µM (active); in [10] it was 1.87 µM (active); in assay [5] it was 1.66 µM (active); in assay [6], 2.64 µM (active); in assay [7], 8.33 µM (active). Further, the Potency in assay [8] was 0.662 µM (active); in assay [9], 1.05 µM (active).

For `CN(c1ncccc1CNc1nc(Nc2ccc3c(c2)CC(=O)N3)ncc1C(F)(F)F)S(C)(=O)=O`, the Potency in assay [1] was 3.72 µM (active); in assay [2], 3.32 µM (active); in assay [3], 2.35 µM (active); in assay [4], 3.32 µM (active); in assay [5], 2.35 µM (active); in assay [6], 8.33 µM (active). Moreover, the Potency is 7.43 µM (active) in assay [7], 2.64 µM (active) in assay [8] and 6.62 µM (active) in assay [9].

On to `CC(=O)c1c(C)c2cnc(Nc3ccc(N4CCNCC4)cn3)nc2n(C2CCCC2)c1=O`, for which the Potency in assay [1] was 14.8 µM (active); in [2] it was 14.8 µM (active); in [10] it was 18.7 µM (active); in assay [4], 18.7 µM (active); in assay [5], 5.9 µM (active); in assay [6] it was 2.09 µM (active). The Potency is 20.9 µM (active) in assay [8] and 23.5 µM (active) in assay [9].

For the compound `CN1CCN(c2ccc3nc(-c4c(N)c5c(F)cccc5[nH]c4=O)[nH]c3c2)CC1`, the Potency was 2.09 µM (active) in assay [1]; 3.32 µM (active) in assay [2]; 2.35 µM (active) in [10]; 5.26 µM (active) in assay [4]; 2.64 µM (active) in [5]; 29.6 µM (active) in [6]. In addition, the results for the Potency in [8] and in assay [9] were 10.5 µM (active) and 14.8 µM (active), respectively.

As to `CCC(=C(c1ccccc1)c1ccc(OCCN(C)C)cc1)c1ccccc1`, the Potency was 20.9 µM (active) in assay [1]; 16.6 µM (active) in [2]; 20.9 µM (active) in assay [10]; 26.4 µM (active) in assay [4]; 23.5 µM (active) in [5]; 20.9 µM (active) in [9].

As for `CCOc1cc2ncc(C#N)c(Nc3ccc(F)c(Cl)c3)c2cc1NC(=O)C=CCN(C)C`, the Potency in [1] was 2.64 µM (active); in [2], 10.5 µM (active); in [3], 0.296 µM (active); in [4], 5.9 µM (active); in assay [5], 1.66 µM (active); in assay [6], 10.5 µM (active). Further, the Potency is 14.8 µM (active) in assay [7], 2.64 µM (active) in assay [8] and 3.32 µM (active) in [9].

For `CN(C1CCc2c(c3ccccc3n2CC(=O)O)C1)S(=O)(=O)c1ccc(F)cc1` (stereo not given), the Potency is 1.87 µM (active) in [1]; 3.72 µM (active) in [2]; 0.0743 µM (active) in [10]; 3.72 µM (active) in assay [5]; 0.296 µM (active) in [9]. Further, the Potency entry in assay [4], in assay [6] and in assay [7] was “inactive” in each case.

As to `CC(=O)Nc1sc2c(c1-c1nc3ccccc3s1)CNC2`, the Potency in assay [1] is 9.35 µM (active); in [2] it was 14.8 µM (active); in assay [10], 11.8 µM (active); in assay [4], 20.9 µM (active); in assay [5], 14.8 µM (active); in assay [6], 14.8 µM (active). Besides, the Potency in [9] was 14.8 µM (active).

Regarding `O=C(NCCCNc1nc(Nc2cccc(NC(=O)N3CCCC3)c2)ncc1I)c1cccs1`, the Potency in assay [1] is 1.32 µM (active); in assay [2], 1.05 µM (active); in assay [10], 2.09 µM (active); in assay [4], 1.18 µM (active); in assay [5] it was 5.26 µM (active); in [7], 16.6 µM (active).

For the compound `CCOc1ccccc1OCCNC(C)Cc1ccc(OC)c(S(N)(=O)=O)c1` (stereo not given), the Potency result in [1], in assay [2], in assay [3], in [4], in [5] and in [6] was “inactive” in each case. Further, the Potency entry in assay [7] and in assay [8] was “inactive” throughout.

Consider `CC(C)(C)NC(=O)[C@H]1CN(Cc2cccnc2)CCN1C[C@@H](O)C[C@@H](Cc1ccccc1)C(=O)N[C@H]1c2ccccc2C[C@H]1O`, for which the Potency is 23.5 µM (active) in [1]; 2.96 µM (active) in assay [2]; 7.43 µM (active) in [10]; 8.33 µM (active) in [5]; 18.7 µM (active) in assay [8].

Take `CN(C)Cc1c(C(=O)NCCOc2ccc(C(=O)NO)cc2)oc2ccccc12`: the Potency was 2.96 µM (active) in [1]; 1.05 µM (active) in [2]; 0.148 µM (active) in assay [10]; 2.35 µM (active) in [4]; 0.935 µM (active) in assay [5]; 1.48 µM (active) in assay [6]. Besides, the results for the Potency in [7] and in assay [9] were 1.05 µM (active) and 0.418 µM (active), respectively.

As for `COC(=O)Nc1nc2ccc(C(=O)c3ccc(F)cc3)cc2[nH]1`, the Potency in assay [1] was 0.469 µM (active); in [2], 0.332 µM (active); in assay [10] it was 0.935 µM (active); in assay [5], 0.743 µM (active); in assay [6], 1.87 µM (active); in [7], 0.935 µM (active). Besides, the results for the Potency in assay [8] and in [9] were 0.296 µM (active) and 0.332 µM (active), respectively.

Consider `CC(=O)OCC(=O)[C@@]1(O)[C@H](C)C[C@H]2[C@@H]3C=C(C)C4=Cc5c(cnn5-c5ccccc5)C[C@]4(C)[C@@H]3[C@@H](O)C[C@@]21C`, for which the Potency in assay [1] was 4.18 µM (active); in [2], 5.26 µM (active); in [3], 11.8 µM (active); in [4] it was 8.33 µM (active); in assay [5], 3.32 µM (active); in assay [6], 4.18 µM (active). In addition, the Potency in assay [7] is 20.9 µM (active). Besides, the Potency entry in [9] is “inactive”.

The record behind these values is PubChem BioAssay (NCATS).
